Test results published in PubChem BioAssay AID1159580 (chemical genetic matrix, 2015).
The campaign covered roughly 5,500 compounds. About 2,000 (36%) were called active. About 18% were inconclusive and are not listed. No stated cut-off is given here; in the data, active means normalized growth mostly below about 0.91 (no sharp cut-off); inconclusive means no clear call, values can overlap the other calls; inactive means mostly above about 0.92. The list shows a part of the results.

Assay: chemical genetic growth profiling, strain panel (AID 1159580);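 further: tested at 20 µM; growth read once vehicle control cultures reached saturation at 30 °C; 1 = growth at the plate median or of vehicle wells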
Details: growth OD

Measured: normalized growth

O=C(c1ccccc1)c1ccc2n1CCC2C(=O)O (stereo not drawn)
inactive: S. cerevisiae deletion strains, locus YKL009W, strain mrt4, stronger effect = lower value 0.962 | S. cerevisiae deletion strains, locus YKL068W, stronger effect = lower value 0.979 | S. cerevisiae deletion strains, locus YKL085W, strain MDH1 (second series), stronger effect = lower value 0.99 | S. cerevisiae deletion strains, locus YKL085W, strain MDH1, stronger effect = lower value 0.99 | S. cerevisiae deletion strains, locus YKL160W, strain elf1, stronger effect = lower value 1.03 | S. cerevisiae deletion strains, locus YKL190W, strain CNB1, stronger effect = lower value 0.999 | S. cerevisiae deletion strains, locus YKR001C, strain vps1, stronger effect = lower value 0.98 | S. cerevisiae deletion strains, locus YKR026C, strain gcn3, stronger effect = lower value 1 | S. cerevisiae deletion strains, locus YKR091W, strain srl3, stronger effect = lower value 0.961 | S. cerevisiae deletion strains, locus YLL001W, strain dnm1, stronger effect = lower value 1.01 | S. cerevisiae deletion strains, locus YLL026W, stronger effect = lower value 0.999 | S. cerevisiae deletion strains, locus YLL041C, strain sdh2, stronger effect = lower value 0.995 | S. cerevisiae deletion strains, locus YLR027C, strain aat2, stronger effect = lower value 0.99 | S. cerevisiae deletion strains, locus YLR039C, strain RIC1, stronger effect = lower value 1 | S. cerevisiae deletion strains, locus YLR058C, strain SHM2, stronger effect = lower value 1 | S. cerevisiae deletion strains, locus YLR102C, strain apc9, stronger effect = lower value 0.974 | S. cerevisiae deletion strains, locus YLR113W, strain HOG1, stronger effect = lower value 1.01 | S. cerevisiae deletion strains, locus YLR221C, strain rsa3, stronger effect = lower value 1.01 | S. cerevisiae deletion strains, locus YLR258W, strain gsy2, stronger effect = lower value 0.985 | S. cerevisiae deletion strains, locus YLR262C, strain YPT6 (second series), stronger effect = lower value 0.996 | S. cerevisiae deletion strains, locus YLR262C, strain YPT6, stronger effect = lower value 0.965 | S. cerevisiae deletion strains, locus YLR268W, strain sec22, stronger effect = lower value 0.97 | S. cerevisiae deletion strains, locus YLR320W, strain mms22, stronger effect = lower value 0.966 | S. cerevisiae deletion strains, locus YLR330W, strain CHS5, stronger effect = lower value 0.989 | S. cerevisiae deletion strains, locus YLR342W, strain FKS1 (second series), stronger effect = lower value 0.998 | S. cerevisiae deletion strains, locus YLR342W, strain FKS1, stronger effect = lower value 1 | S. cerevisiae deletion strains, locus YLR357W, strain rsc2, stronger effect = lower value 1.02 | S. cerevisiae deletion strains, locus YLR370C, strain arc18, stronger effect = lower value 1.01 | S. cerevisiae deletion strains, locus YLR371W, strain rom2, stronger effect = lower value 0.962 | S. cerevisiae deletion strains, locus YLR384C, strain iki3, stronger effect = lower value 0.998 | S. cerevisiae deletion strains, locus YLR418C, strain cdc73, stronger effect = lower value 0.987 | S. cerevisiae deletion strains, locus YML016C, strain PPZ1, stronger effect = lower value 0.998 | S. cerevisiae deletion strains, locus YML032C, strain rad52, stronger effect = lower value 0.991 | S. cerevisiae deletion strains, locus YML120C, strain ndi1, stronger effect = lower value 1.01 | S. cerevisiae deletion strains, locus YML124C, strain tub3, stronger effect = lower value 0.982 | S. cerevisiae deletion strains, locus YMR058W, strain fet3, stronger effect = lower value 0.978 | S. cerevisiae deletion strains, locus YMR078C, strain ctf18, stronger effect = lower value 0.968 | S. cerevisiae deletion strains, locus YMR125W, strain sto1, stronger effect = lower value 1.01 | S. cerevisiae deletion strains, locus YMR129W, stronger effect = lower value 0.995 | S. cerevisiae deletion strains, locus YMR205C, strain PFK2, stronger effect = lower value 1.01 | S. cerevisiae deletion strains, locus YMR223W, strain ubp8, stronger effect = lower value 0.972 | S. cerevisiae deletion strains, locus YMR231W, strain pep5, stronger effect = lower value 1 | S. cerevisiae deletion strains, locus YMR307W, strain GAS1, stronger effect = lower value 0.985 | S. cerevisiae deletion strains, locus YNL067W, strain RPL9B, stronger effect = lower value 1.02 | S. cerevisiae deletion strains, locus YNL071W, strain lat1, stronger effect = lower value 0.977 | S. cerevisiae deletion strains, locus YNL128W, strain TEP1, stronger effect = lower value 0.996 | S. cerevisiae deletion strains, locus YNL153C, strain GIM3, stronger effect = lower value 0.998 | S. cerevisiae deletion strains, locus YNL175C, strain NOP13, stronger effect = lower value 1 | S. cerevisiae deletion strains, locus YNL183C, strain NPR1, stronger effect = lower value 0.973 | S. cerevisiae deletion strains, locus YNL197C, strain WHI3, stronger effect = lower value 1.01 | S. cerevisiae deletion strains, locus YNL209W, strain ssb2, stronger effect = lower value 0.985 | S. cerevisiae deletion strains, locus YNL224C, strain SQS1, stronger effect = lower value 1.01 | S. cerevisiae deletion strains, locus YNL233W, strain BNI4, stronger effect = lower value 1.03 | S. cerevisiae deletion strains, locus YNL248C, strain rpa49, stronger effect = lower value 0.968 | S. cerevisiae deletion strains, locus YNL250W, strain rad50, stronger effect = lower value 0.986 | S. cerevisiae deletion strains, locus YNL271C, strain bni1, stronger effect = lower value 0.96 | S. cerevisiae deletion strains, locus YNL298W, strain CLA4, stronger effect = lower value 0.969 | S. cerevisiae deletion strains, locus YNL307C, strain MCK1, stronger effect = lower value 0.976 | S. cerevisiae deletion strains, locus YNL322C, strain KRE1 (second series), stronger effect = lower value 0.982 | S. cerevisiae deletion strains, locus YNL322C, strain KRE1, stronger effect = lower value 1.01 | S. cerevisiae deletion strains, locus YNR049C, strain mso1, stronger effect = lower value 0.983 | S. cerevisiae deletion strains, locus YNR052C, strain pop2, stronger effect = lower value 0.97 | S. cerevisiae deletion strains, locus YOL006C, strain TOP1, stronger effect = lower value 1.05 | S. cerevisiae deletion strains, locus YOL012C, strain htz1 0.945 | S. cerevisiae deletion strains, locus YOL147C, strain pex11, stronger effect = lower value 0.982 | S. cerevisiae deletion strains, locus YOR001W, strain rrp6, stronger effect = lower value 1.01 | S. cerevisiae deletion strains, locus YOR061W, strain CKA2, stronger effect = lower value 0.997 | S. cerevisiae deletion strains, locus YOR069W, strain VPS5, stronger effect = lower value 0.994 | S. cerevisiae deletion strains, locus YOR070C, strain gyp1, stronger effect = lower value 1 | S. cerevisiae deletion strains, locus YOR080W, strain dia2, stronger effect = lower value 1.01 | S. cerevisiae deletion strains, locus YOR083W, strain WHI5 (second series), stronger effect = lower value 1.03 | S. cerevisiae deletion strains, locus YOR083W, strain WHI5, stronger effect = lower value 1.04 | S. cerevisiae deletion strains, locus YOR106W, strain vam3, stronger effect = lower value 1.03 | S. cerevisiae deletion strains, locus YOR136W, strain idh2, stronger effect = lower value 0.971 | S. cerevisiae deletion strains, locus YOR144C, strain elg1, stronger effect = lower value 0.982 | S. cerevisiae deletion strains, locus YOR184W, strain ser1, stronger effect = lower value 0.964 | S. cerevisiae deletion strains, locus YOR231W, strain MKK1, stronger effect = lower value 1.02 | S. cerevisiae deletion strains, locus YOR265W, strain rbl2, stronger effect = lower value 1 | S. cerevisiae deletion strains, locus YOR270C, strain vph1, stronger effect = lower value 0.972 | S. cerevisiae deletion strains, locus YOR290C, strain snf2, stronger effect = lower value 0.962 | S. cerevisiae deletion strains, locus YOR316C, strain cot1, stronger effect = lower value 0.956 | S. cerevisiae deletion strains, locus YPL051W, strain arl3, stronger effect = lower value 1.04 | S. cerevisiae deletion strains, locus YPL055C, strain LGE1, stronger effect = lower value 1.02 | S. cerevisiae deletion strains, locus YPL078C, strain atp4, stronger effect = lower value 1.01 | S. cerevisiae deletion strains, locus YPL106C, strain sse1, stronger effect = lower value 0.978 | S. cerevisiae deletion strains, locus YPL240C, strain hsp82, stronger effect = lower value 1 | S. cerevisiae deletion strains, locus YPL256C, strain CLN2, stronger effect = lower value 1.01 | S. cerevisiae deletion strains, locus YPR119W, strain clb2, stronger effect = lower value 0.961 | S. cerevisiae deletion strains, locus YPR141C, strain kar3, stronger effect = lower value 0.977 | S. cerevisiae deletion strains, locus YPR163C, strain tif3, stronger effect = lower value 0.978 | S. cerevisiae deletion strains, locus YPR167C, strain met16, stronger effect = lower value 0.976 | S. cerevisiae deletion strains, strain wtn01, stronger effect = lower value 0.985 | S. cerevisiae strains, strain wild type, stronger effect = lower value 1
